system: not listed separately; test: anti-His antibody binders, primary screen, artefact control for SMM control protein annotation, biochemical, small-molecule microarray, 635 nm fluorescence (AID 1128); details: anti-His Alexa647 antibody binding, higher = more signal;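 also: score merges feature fluorescence with signal-to-noise for each printed compound spot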

Row | Compound | composite z-score
1 | CS(=O)(=O)CCOC(=O)C1=CC(c2ccc(CO)cc2)=CC(C2CC2)N(Cc2sc3ccccc3c2Cl)C=C1C(=O)OCCS(C)(=O)=O (stereo not drawn) | 1.27
2 | CCCCNC(=O)c1ccc(C#CC(C)(C)C)c(OC(C)=O)c1 | 0.213
3 | O=C1C2C=CC(C(O)c3ccco3)N(Nc3ccccc3F)C2C(=O)N1c1ccccc1 (stereo not drawn) | 0.0678
4 | COc1cc(NN2C(C(O)c3ccco3)C=CC3C(=O)N(C)C(=O)C32)cc(OC)c1OC (stereo not drawn) | 1.04
5 | COC(=O)[C@@]1(Cc2ccc(F)cc2)[C@H]2c3cc(C(=O)N(C)C)n(CCc4ccc(OC)c(Br)c4)c3C[C@H]2CN1C(=O)c1ccccc1 | 1.18
6 | CC(C)[Si](C#CCCCC#N)(O[C@H](c1ccccc1)c1cn(Cc2ccccc2)nn1)C(C)C | 1.01
7 | COCCOC(=O)N1C(=O)[C@@]2(c3cc(C#CC4(O)CCCCCC4)ccc31)[C@H](C(=O)Nc1nc3ccccc3s1)[C@H]1C(=O)O[C@H](c3ccccc3)[C@H](c3ccccc3)N1[C@@H]2c1ccc(O)cc1 | 1.89

system: Human papillomavirus type 1a E7 protein (residues 1-88); test: HPV1a E7 small-molecule binders, primary screen, biochemical, small-molecule microarray, residues 1-88, 635 nm (AID 1129); details: small-molecule microarray binding, fluorescence 635 nm; higher = more signal

Row | Compound | composite z-score
8 | CCC#CCN(Cc1ccccc1Br)[C@H](/C=C/C1CC1)[C@@H](O)Cc1ccccc1 | -0.499
9 | CCCCN1CC=CC23O[C@@H]4/C=C\CCCOC(=O)C4[C@H]2C(=O)N(CCO)[C@@H]3C1=O (stereo partly drawn) | 0.0166
10 | C=CCNC(=O)[C@@H]1[C@H]2C(=O)O[C@H](c3ccccc3)[C@H](c3ccccc3)N2[C@H](c2ccccc2OCCO)[C@@]12C(=O)N(C(=O)OCCOC)c1ccc(C#CC3(O)CCCCCC3)cc12 | 1.22
11 | O=C(C1N=C(c2ccc(OCCCO)cc2)N(c2ccccc2)O1)N1CCCCC1 (stereo not drawn) | 1.25
12 | CN(C)CCCCCCNC(=O)[C@@H]1C[C@@H]2C(=O)N3CCC[C@H]3C(=O)N2[C@@H]1c1cccc(OCCO)c1 | 1.23
13 | COC(=O)[C@@]1(Cc2ccccc2)[C@H]2c3cc(C(=O)N(C)C)n(Cc4ccc(C)o4)c3C[C@H]2CN1C(=O)c1ccccc1 | 1.21
14 | O[C@@H](Cc1ccccc1)[C@@H](/C=C/C1CC1)N(CC#Cc1ccccc1)Cc1ccccc1Br | -0.33
15 | COCC(=C=CC[C@H](O)c1ccc(OCCO)cc1)CCO | 0.633
16 | NCCCCCNC(=O)[C@H]1C[C@H]2C(=O)N3CCC[C@H]3C(=O)N2[C@H]1c1cccc(OCCO)c1 | 0.987
17 | CCCC[C@@H]1C[C@H]1[C@@H](NC(=O)c1cccs1)c1ccccc1C(F)(F)F | 1.2
18 | CCOC(=O)C[C@H]1[C@H](OC(=O)Cc2ccc3c(c2)OCO3)[C@@H](NC(=O)C2CCCCC2)c2cc(OCCCO)ccc2N1C(=O)c1ccccc1 | -0.0497
19 | COc1cc(C(O)C2C=CC3C(=O)N(C)C(=O)C3N2Nc2ccccc2)cc(OC)c1OC (stereo not drawn) | 1.23
20 | COc1ccc([Si](C)(C)[C@@H]2[C@@H](CC(=O)N3Cc4ccccc4C[C@H]3CO)O[C@]3(C(=O)N(Cc4ccc(N5C(=O)c6cccc7cccc5c67)cc4)c4ccccc43)[C@H]2C)cc1 | 1.18
21 | C=CCC(OC(C)=O)[C@@H]1[C@@H](N(Cc2ccc(-c3cccc(C(F)(F)F)c3)o2)C(=O)c2ccc(-c3ccccc3)cc2)c2cc(OCCCO)ccc2N1C(=O)Cc1ccc2ccccc2c1 (stereo partly drawn) | -0.504
22 | C=CCNC(=O)[C@H]1[C@@H]2C(=O)O[C@@H](c3ccccc3)[C@@H](c3ccccc3)N2[C@@H](c2ccccc2OCCO)[C@]12C(=O)N(C(=O)OCCOC)c1ccc(C#CC3(O)CCCCCC3)cc12 | 1.18
23 | COc1ccc([Si](C)(C)[C@@H]2[C@@H](CCO)O[C@]3(C(=O)N(Cc4cccc(NC(=O)[C@H](C)O)c4)c4ccccc43)[C@H]2C)cc1 | 1.2
24 | CCCCC[C@H]1OC[C@@]23C=C(Br)[C@@H](CC12)[C@@]1(CO1)C3=O (stereo partly drawn) | -0.327
25 | C=CCN1Cc2ccccc2[C@@H]2OC(c3ccc(OCCCO)cc3)=N[C@]2(CC=C)C1=O | 1.15

Row | Compound | composite z-score
26 | Cc1ccc(NN2C(C(O)c3c(F)cccc3Cl)C=CC3C(=O)N(C4CCCCC4)C(=O)C32)cc1 (stereo not drawn) | 1.2
27 | CCCCC(CC)C(O)C1C=CC2C(=O)N(c3ccccc3)C(=O)C2N1Nc1ccc(C#N)cc1 (stereo not drawn) | 1.21
28 | NC(=O)[C@H]1[C@@H]2C(=O)O[C@@H](c3ccccc3)[C@@H](c3ccccc3)N2[C@@H](c2ccc(OCCO)cc2)[C@]12C(=O)Nc1ccc(C#CCCO)cc12 | 1.18
29 | CCC1=C2CN(Cc3ccccc3)[C@@H](C(=O)Cc3ccccc3)C2C=CCC1 (stereo partly drawn) | -0.0353
30 | [N-]=[N+]=Nc1ccccc1C[C@]1(C(=O)NCC(O)CO)COC(c2ccc(OCCCO)cc2)=N1 (stereo partly drawn) | 1.23
31 | CCCC=C(CCC)[C@@H](NP(=O)(c1ccccc1)c1ccccc1)c1ccc(-c2ccccc2)cc1 | 1.21
32 | CCOC(=O)C[C@H]1[C@H](OC(=O)c2ccc(C(=O)c3ccccc3)cc2)[C@@H](NC(=O)c2ccc(-c3ccccc3)cc2)c2cc(OCCCO)ccc2N1C(=O)Cc1ccc(OC)cc1 | 0.556
33 | CO[C@H]1O[C@H](CO)[C@@H](OC(=O)CCc2ccccc2)[C@@H]2OC(=O)[C@@H](Cc3ccccc3)C/C=C/C[C@H](Cc3ccccc3)C(=O)O[C@@H]12 | 1.03
34 | CCOC(=O)C1=C[C@@H](c2ccccc2)N(S(=O)(=O)c2ccc(C)cc2)[C@H]1c1ccc(OC)cc1 | 0.957
35 | [N-]=[N+]=Nc1ccccc1C[C@]1(C(=O)NCCN2CCOCC2)COC(c2ccc(OCCCO)cc2)=N1 | 1.26
36 | COc1ccc([Si](C)(C)[C@H]2[C@H](CC(=O)N3Cc4ccccc4C[C@H]3CO)O[C@@]3(C(=O)N(Cc4ccc(N5CCOC5=O)cc4)c4ccccc43)[C@@H]2C)cc1 | 0.923
37 | CS(=O)(=O)CCOC(=O)C1=CC(c2ccc(CO)cc2)=CC(C2CC2)N(Cc2sc3ccccc3c2Cl)C=C1C(=O)OCCS(C)(=O)=O (stereo not drawn) | 0.795
38 | CCCCNC(=O)c1ccc(C#CC(C)(C)C)c(OC(C)=O)c1 | 0.712
39 | O=C1C2C=CC(C(O)c3ccco3)N(Nc3ccccc3F)C2C(=O)N1c1ccccc1 (stereo not drawn) | 0.512
40 | COc1cc(NN2C(C(O)c3ccco3)C=CC3C(=O)N(C)C(=O)C32)cc(OC)c1OC (stereo not drawn) | 0.388
41 | COC(=O)[C@@]1(Cc2ccc(F)cc2)[C@H]2c3cc(C(=O)N(C)C)n(CCc4ccc(OC)c(Br)c4)c3C[C@H]2CN1C(=O)c1ccccc1 | 0.902
42 | CC(C)[Si](C#CCCCC#N)(O[C@H](c1ccccc1)c1cn(Cc2ccccc2)nn1)C(C)C | 0.694
43 | COCCOC(=O)N1C(=O)[C@@]2(c3cc(C#CC4(O)CCCCCC4)ccc31)[C@H](C(=O)Nc1nc3ccccc3s1)[C@H]1C(=O)O[C@H](c3ccccc3)[C@H](c3ccccc3)N1[C@@H]2c1ccc(O)cc1 | 1.24
